USP28 inh – inhibitors of human USP28 deubiquitinase | Q96RU2 | inhibition, % at 25 µM | purified USP28, Ub-rhodamine cleavage fluorescence, 30 min | 3% of 47,000 active | AID 1645857
USP30 inh – inhibitors of human USP30 deubiquitinase; purified USP30, Ub-rhodamine cleavage fluorescence; inhibition, % at 25 µM; 5.3% of 47,000 active
OTUD3 block – inhibitors of human OTUD3 deubiquitinase; inhibition, % at 25 µM; purified OTUD3, Ub-rhodamine fluorescence, 2 h; Q5T2D3; 0.7% of 47,000 active
USP17 inh – human USP17-like deubiquitinase inhibition. inhibition, % at 50 µM. purified USP17, Ub-rhodamine cleavage fluorescence, 3 h. AID 1645855. 6.5% of 47,000 active. A8MUK1
Target sequence (A8MUK1 whole entry, looked up): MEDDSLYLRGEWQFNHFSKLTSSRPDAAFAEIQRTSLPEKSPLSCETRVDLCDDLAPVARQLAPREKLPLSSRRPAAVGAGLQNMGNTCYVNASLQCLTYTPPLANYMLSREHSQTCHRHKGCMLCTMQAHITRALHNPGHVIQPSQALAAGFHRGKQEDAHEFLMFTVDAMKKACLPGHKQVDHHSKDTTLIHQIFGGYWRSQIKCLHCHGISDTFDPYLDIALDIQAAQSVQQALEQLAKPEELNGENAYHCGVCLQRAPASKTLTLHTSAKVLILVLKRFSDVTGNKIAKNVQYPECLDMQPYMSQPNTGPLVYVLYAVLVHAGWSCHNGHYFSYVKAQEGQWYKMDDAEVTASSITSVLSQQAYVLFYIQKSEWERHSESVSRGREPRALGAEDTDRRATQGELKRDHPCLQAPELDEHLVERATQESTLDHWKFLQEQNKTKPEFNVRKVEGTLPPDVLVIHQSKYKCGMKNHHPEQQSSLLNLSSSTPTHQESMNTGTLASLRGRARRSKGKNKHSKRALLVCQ
Numbers stand for hits; 0 = inactive; - = not tested or not shown. Hits are enriched below; roughly 11% of the tested compounds scored in any of these assays. No stated cut-off is given here; in the data, active means inhibition above about 30%; inactive means the rest.

SMILES	USP28 inh	USP30 inh	OTUD3 block	USP17 inh
O=C(Oc1ccc2cc(Br)ccc2c1)c1ccncc1	0	35	0	0
Cc1cccc(NC(=O)c2nc(N3CCSCC3)c3cnn(C)c3n2)c1	0	0	0	64.4
O=C(CCCc1ccccc1)Nc1nnc(C2CC(=O)N(c3ccccc3)C2)s1 (configuration not stated)	-	-	0	41.1
O=C(CSc1nnc2sc3ccccc3n12)NCc1ccc2c(c1)OCO2	0	0	0	32
CCOc1ccccc1NC(=O)C(OC(=O)c1ccc(OCC(=O)Nc2ccc(OC)cc2)c(OC)c1)c1ccccc1 (configuration not stated)	0	0	0	0
O=C(CC(NCc1ccco1)C(=O)O)Nc1cccc(Cl)c1Cl (configuration not stated)	0	32	0	0
CCCCC(C)/C=C(C)/C=C(\C)C(N)=O (configuration not stated)	0	32	0	0
O=C1CCN(C(=O)COc2ccc(Cl)cc2)c2ccccc2N1	0	0	0	0
c1ccc2oc(-c3cn[nH]c3)nc2c1	0	31	0	0
COc1ccccc1OCC(=O)Nc1ccc2c(c1)CN(C(=O)c1ccco1)CC2	36	0	0	33
Cc1cc(-c2ccc(S(=O)(=O)NCc3ccccc3C)s2)on1	0	37	0	35
O=C(O)c1ccc(CSc2nc3ccncc3n2Cc2ccccc2)cc1	-	-	0	0
CCOc1ccc(NC(=O)Cn2c(=O)n(CCC(=O)NCc3ccccc3OC)c(=O)c3ccccc32)cc1	0	50	0	52
Cc1ccc(C(=O)NCc2ccc(C(=O)Nc3cccc(C)c3)o2)cc1	0	44.4	0	60.4
Cc1ccc2c(c1)-c1c(c(C(=O)NCc3ccccc3)nn1C)CS2	0	0	0	0
CN(Cc1ccccc1F)C(=O)c1nc(-c2ccccc2)n(-c2ccccc2)n1	0	47	0	0
FC(F)(F)c1cc(C(F)(F)F)c2ccc(N3CCC4(CC3)OCCO4)nc2n1	0	0	0	30
Cc1ccc(OCc2nc3ccccc3n2C(C)c2ccccc2)cc1 (configuration not stated)	0	34	0	0
COc1ccccc1CNC(=O)Cn1cnc2c(-c3ccccc3)csc2c1=O	0	32.8	0	0
O=C(NCc1ccccn1)c1nc[nH]c1C(=O)NCc1ccc(F)cc1Cl	0	0	0	0
Cc1c(C)n(-c2ccccc2)c2ncn(CC(=O)NCc3ccccc3F)c(=O)c12	0	0	0	0
O=C(c1ccccc1)N1CC[C@@H]2CN(C(=O)C3CCCCC3)[C@@H]2C1	0	0	0	0
COc1ccccc1-c1nnc(SCC(=O)c2ccc3c(c2)NC(=O)CO3)n1Cc1ccco1	0	0	0	37.0
CN1C(=O)COc2ccccc2C/C=C/C[C@@H]2[C@H]1CCCN2C(=O)c1cc(=O)[nH]c(=O)[nH]1	0	0	0	0
COc1ccc(NC(=O)Cn2cc(C(=O)c3ccc(C)cc3)c(=O)c3ccccc32)cc1	40.9	48.6	0	85.4
SMILES	USP28 inh	USP30 inh	OTUD3 block	USP17 inh
CC(=O)N[C@@]12CN(CC(=O)Nc3cc(F)ccc3C)CC[C@@H]1[C@@H](c1ccccc1)N(C(C)=O)C2	0	0	0	0
O=C(Cn1c(-c2nc(-c3cccc(F)c3)no2)cccc1=O)NCc1ccco1	0	0	0	40
O=C(CCC(=O)c1ccc(F)cc1)Nc1ccccc1F	0	0	0	0
CCOC(=O)COc1nc(-c2cccs2)cc(C(F)(F)F)c1C#N	0	0	0	0
Cc1ccc(C)c(S(=O)(=O)N2CCN(C(C)c3nc4ccccc4c(=O)[nH]3)CC2)c1 (configuration not stated)	0	0	0	0
O=C(NCc1cnc(C2CCCCO2)nc1)c1cccc2ncccc12 (configuration not stated)	0	0	0	0
COc1ccc(C(=O)N2CCC(c3nc4c(nnn4Cc4cc(C)ccc4C)c(=O)[nH]3)CC2)cc1	0	30.0	0	36.3
CCC1Oc2ccc(C(=O)c3ccco3)cc2N(CC(N)=O)C1=O (configuration not stated)	0	0	0	0
Cc1nnc(SCCn2c(N3CCC(Cc4ccccc4)CC3)nc3c2c(=O)n(C)c(=O)n3C)s1	0	0	0	0
CCOc1ccccc1NC(=O)C1CCN(c2ccncc2)CC1	0	0	0	0
COc1cc(-n2c(=O)c3ccccc3n(CC(=O)NCC3CCCO3)c2=O)cc(OC)c1OC (configuration not stated)	0	0	0	0
COc1ccc(C(=O)N2CCCN(C)c3nc4ccccc4nc32)cc1OC	0	0	0	0
O=C(c1cccnc1)N1C[C@H](OCc2ccncc2)[C@H]2OCCC[C@H]21	0	0	0	0
Cc1c(C)n(-c2ccccc2)c2ncn(CC(=O)NC(C)c3ccccc3)c(=O)c12 (configuration not stated)	0	75	45	-
CC1(C)CC[C@]2(C(=O)O)CC[C@]3(C)C(=CCC4[C@@]5(C)CCC(O)C(C)(C)C5CC[C@]43C)C2C1 (some centres not stated)	0	0	0	0

Source: PubChem
